# Pf growth 96h: inhibits malaria parasite growth, 96 h; P. falciparum luciferase reporter growth, 96 h; Potency, µM (highest dose often 28.7 µM), inactives show at the top dose activity change, negative = inhibition, hits mostly inhibitors; 320,000 compounds, 6.9% hits; AID 504834; also: potency is read from the fitted curve at half-maximal effect; % is scaled to controls: 0 for no effect and ±100 for the full control effect
#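 Two parasite generations (96 h, 37 C, 5% CO2) of compound exposure in infected erythrocytes (0.05% parasitemia, 2% hematocrit). Luciferase-reporter P. falciparum; decreased luminescence indicates inhibited growth, aimed at apicoplast-acting delayed death.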
# Pf growth 48h: P. falciparum growth inhibition at 48 hours (one generation) | P. falciparum luciferase growth in erythrocytes, 48 h | Potency, µM (series often up to 28.7 µM), for the others: top-dose activity change, negative = inhibition, usual class: inhibitors | 310,000 compounds, 5.9% hits | AID 504832; also: potency is read from the fitted curve at half-maximal effect; % is scaled to controls: 0 for no effect and ±100 for the full control effect
#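 First compound was added to culture medium, then infected red cells at 0.1% parasitemia and 2% hematocrit (final). After incubation at 37 C under 5% CO2, luciferase detection reagent was dispensed and light output recorded.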
# Giardia FBPA inh: inhibitors of Giardia lamblia fructose-1,6-bisphosphate aldolase | purified Giardia FBPA | AID 2451 | Potency, µM (doses to about 59.6 µM), for the others: at the top dose activity, negative = inhibition, most hits filed as inhibitors | 290,000 compounds, 0.71% hits; also: potency is read from the fitted curve at half-maximal effect; % is scaled to controls: 0 for no effect and ±100 for the full control effect; nearly all actives have a fitted effect of over 55% in size
# Target sequence (A8B2U2 whole entry, looked up): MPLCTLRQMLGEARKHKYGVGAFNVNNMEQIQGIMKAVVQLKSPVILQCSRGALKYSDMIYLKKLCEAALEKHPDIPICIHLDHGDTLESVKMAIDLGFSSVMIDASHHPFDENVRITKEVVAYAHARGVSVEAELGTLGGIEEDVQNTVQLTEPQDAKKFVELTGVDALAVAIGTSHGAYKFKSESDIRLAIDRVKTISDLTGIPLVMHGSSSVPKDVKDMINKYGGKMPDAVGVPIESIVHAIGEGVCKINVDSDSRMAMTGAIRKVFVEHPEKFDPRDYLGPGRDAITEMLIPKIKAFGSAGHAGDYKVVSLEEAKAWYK
#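 Giardia FBPA (40 nM reagent) was preincubated 10 min at RT with compound (up to 57.5 uM final), then substrate plus GAPDH/TPI/NAD/arsenate coupling system with diaphorase/resazurin was added; resorufin fluorescence (525/598 nm) was read after 20 min.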
# CHX counter: affects cycloheximide protein synthesis inhibition readout, counter-screen; cell reporter, cycloheximide protein synthesis inhibition counterscreen; AID 2314; max response, %; 300,000 compounds, 12% hits; in the data active = max response mostly above about 13%, no sharp cut-off; inactive = mostly below about 14%; also: read at 38.3 µM for the half of the compounds with a filed dose; 0% is about no effect
# NS1 function inh: inhibitors of influenza NS1 protein function | Potency, µM (titrated, usually from 46.1 µM), without a hit: at the highest dose activity, positive = more growth | 270,000 compounds, 0.4% hits | AID 2326; calls by dose curve; also: potency is read from the fitted curve at half-maximal effect; actives are rising curves; nearly all actives have a fitted effect of over 50% in size
#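 S. cerevisiae expressing influenza A NS1, grown in glucose, washed, then diluted 1:100 into pH 6.0 -URA galactose medium with 23 nl compound. Growth recovery read as OD600; NS1-free strain serves as control.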
# Shiga toxin inh: blocks Shiga toxin action in Vero cells. Vero cells, Shiga toxin protein synthesis inhibition reporter. 290,000 compounds, 9.2% hits. inhibition, % at 38.7 µM. AID 2315; in the data active = inhibition mostly above about 28%, no sharp cut-off; inactive = mostly below about 43%; also: 0% is about no effect
# Numbers without * were called inactive; i = inactive; ? = inconclusive; . = not tested or not shown; [ ] = another dose, or the depositor's remark. A selection: hits, their analogues and other compounds. The true share with any hit is near 21%. Unless noted, calls follow the shape of the dose curve; as a rule, active = well fitted curve in the direction sought with a large enough effect; inconclusive = small, poorly fitted or top-dose-only effect, or another doubt; inactive = no such curve, though single readings can be large; an effect the other way counts as inactive or inconclusive.
SMILES,Pf growth 96h,Pf growth 48h,Giardia FBPA inh,CHX counter,NS1 function inh,Shiga toxin inh
Cc1ccc(C)c(S(=O)(=O)C(C#N)c2nc3ccccc3nc2N2CC(C)OC(C)C2)c1 (stereo not drawn),-24%,13µM*,0%,3,-10%,21
Cc1cccc([C@@H]2[C@@H]3C(=O)N(Cc4ccccc4)C(=O)[C@@H]3[C@]3(Cc4ccc(Cl)cc4)C(=O)N(c4ccccc4)C(=O)N23)c1,?,?,-1%,1,21%,-8
O=[N+]([O-])c1cccc(CSc2nnc3ccccn23)c1,1%,12%,0%,-2,-3%,44
COc1cccc(C(=O)N/N=C(/c2ccccc2)c2ccccn2)c1,?,9.3µM*,-28%,-2,-14%,-10
c1ccc(-c2ccccc2OCCCN2CCCCCC2)cc1,-25%,?,?,-3,.,-12
Cc1noc(C)c1S(=O)(=O)N1CCN(S(=O)(=O)c2ccccc2C#N)CC1,-25%,-18%,-2%,-3,13%,6
Cc1ccc(C(=O)N2CCc3ccccc32)o1,41%,151%,-1%,57*,-11%,98*
COc1ccc(CCC(=O)Nc2ccc3c(c2)OCCO3)cc1,3%,38%,-4%,26*,-7%,39
COC(=O)CCC(=O)OC1(C)C(=O)C2=CN(C(CO)CO)C(c3ccc(OC)cc3)=CC2=C(Br)C1=O (stereo not drawn),?,?,0.63µM*,-3,-2%,-5
CSCCC(NC(=O)c1cccc(C)c1)C(=O)Nc1sccc1C(N)=O (stereo not drawn),-1%,-23%,-10%,6,10%,7
Cc1ccc(NC(=O)c2cncc(Br)c2)c([N+](=O)[O-])c1,?,60%,4%,11*,2%,77*
CCCc1[nH]n(-c2ccc([N+](=O)[O-])cc2)c(=O)c1C=NCCCn1ccnc1,14%,13µM*,4%,-1,6%,-29
O=c1c(-c2ccccc2)c(O)c2ccccc2n1-c1ccccc1,23%,-2%,-12%,-1,-3%,-3
Cc1ccc(NS(=O)(=O)c2cc(C(=O)NCc3cccnc3)ccc2C)cc1,8.3µM*,-20%,.,-3,-15%,9
CCS(=O)(=O)Nc1cc2c3c(c1)CCC(=O)N3CCC2,?,-15%,7%,16,-3%,-18
CCN1CCc2c(sc(NC(=S)NC(=O)c3ccco3)c2C(N)=O)C1,31%,-9%,?,14*,-5%,16
Cc1cc(NC(=O)c2cc(-c3cccc(Cl)c3)on2)no1,28%,127%,3%,2,-9%,-12
CN1/C(=C\C(=O)C[n+]2cccc(C(N)=O)c2)C(C)(C)c2ccccc21,?,?,-2%,4,.,-5
COc1ccc(CCn2c(-c3ccccc3)nc3c(c(=O)c4ccccc4n3C)c2=O)cc1,?,0%,6%,-2,13%,-12
Cc1cccc(C(=O)O/N=C(\N)c2ccc(Cl)cc2)c1,200%,66%,-2%,56*,-36%,71*
CC(C)NC(=O)c1cc(-c2cccs2)on1,.,137%,2%,31*,5%,57*
Cc1ccc(C)c(S(=O)(=O)N2CCN(C(=O)CCNS(=O)(=O)c3ccccc3)CC2)c1,?,7%,-12%,-2,-4%,-3
Cc1cc(OCC(=O)OCC(=O)NC2CCCCC2C)ccc1Cl (stereo not drawn),-18%,-27%,.,.,.,.
CCOC(=O)C1CCCN(CC(=O)Nc2c(C(=O)OC)[nH]c3ccc(Br)cc23)C1 (stereo not drawn),?,?,-6%,-7,-24%,-24
Cc1cc(/C=C2\C(=O)NC(=O)N(c3cccc(Br)c3)C2=O)c(C)n1C,-4%,-8%,1%,1,15%,13
SMILES,Pf growth 96h,Pf growth 48h,Giardia FBPA inh,CHX counter,NS1 function inh,Shiga toxin inh
O=C(CCl)Nc1cccc(S(=O)(=O)NC2=NCCC2)c1,4.7µM*,3.3µM*,2%,10,-42%,-7
Cc1ccc(NC(=S)/C(=C(\[O-])c2ccc(Cl)s2)[n+]2cccc(CO)c2)cc1C,?,25%,-27%,40*,.,68*
CN(C)c1ccc(C(CNS(=O)(=O)c2ccc3ccccc3c2)c2c[nH]c3ccccc23)cc1 (stereo not drawn),26%,7%,-8%,23*,?,27
CCCn1c(C)nc2c(NCCCN(CC)CC)nc(C)nc21,.,.,5%,.,.,.
Cc1cc(C)n2nnnc2c1C#N,13µM*,18%,2%,7,11%,-2
COc1ccccc1C(=O)Nc1ccnn1C1CCN(Cc2ccn[nH]2)CC1,3%,32%,.,-3,8%,2
COc1cc(/C=N\NC(=O)C(C)(C)O)ccc1OC/C=C/c1ccccc1,?,-10%,9%,9,-41%,-9
CN(C(=O)COC(=O)c1ccc(Cl)s1)C1(C#N)CCCCC1,9%,-1%,.,.,.,.
COC(=O)C1=C(C)N(c2cc(C)cc(C)c2)/C(=C/c2ccco2)C1=O,5%,8.3µM*,-17%,23,.,41
COc1ccccc1OCCNC(=O)c1ccco1,68%,36%,.,9,1%,22
CCN(CC)CCNC(=O)C1(O)c2cc(Br)ccc2NC(=O)N1c1c(F)cccc1F (stereo not drawn),32%,-8%[0.00184 µM],9%,-7,0%,-12
O=C(CN1CCCCCC1)Nc1ccc(Br)cn1,94%,-9%,5%,15*,?,26
Cc1cc(C)n(C2CCCCC2OC(=O)c2ccccc2F)n1 (stereo not drawn),0%,9%,1%,-2,-83%,-3
COc1cc(NC(=S)NC(=O)c2cccs2)ccc1NC(=O)C(C)C,-18%,2%,?,23*,8%,56*
O=C(CNC1=NCCC1)c1ccc2c(c1)OCCO2,?,6.6µM*,-17%,-2,3%,-6
Cc1ccc(C)c(C(=O)O/N=C(\N)c2ccc(Br)cc2)c1,-3%,.,0%,21,-67%,31
Cc1cnc(C(=O)Nc2cccc3cccnc23)cn1,4%,0.37µM*,3%,-3,-10%,-17
CCn1c(SCc2ccc(C)cc2)nnc1C1CCN(S(=O)(=O)c2ccc(OC)cc2)CC1,4.1µM*,12µM*,2%,-3,10%,-14
CCN(CC)S(=O)(=O)c1ccc(C(=O)Oc2ccc3c(c2)OCO3)cc1,3.3µM*,-24%,?,-1,-10%,-2
COc1ccc(CN(C(=O)CN2C(=O)C(C)Oc3ccccc32)C2CCCC2)c(OC)c1 (stereo not drawn),8.3µM*,4.7µM*,-2%,9,-31%,-20
Nc1ccc2cc(Br)ccc2c1,?,-13%,-14%,2,.,18
COc1ccc(C(=O)O)cc1NC(=S)NC(=O)C(c1ccccc1)c1ccccc1,?,-19%,17%,-2,-39%,-10
Cc1cc(NC(=O)CSc2ccnc(=O)[nH]2)no1,13%,32%,.,.,.,.
COc1cccc(C(=O)c2cc3cc(Cl)ccc3[nH]2)c1,?,121%,6%,38*,-4%,42*
O=C(C1CC(=O)N(c2ccc3c(c2)OCCO3)C1)N1CCN(c2cccc(C(F)(F)F)c2)CC1 (stereo not drawn),11%,?,.,.,.,.
COc1ccc(N(CC(=O)Nc2ccccc2C(=O)N2CCOCC2)S(=O)(=O)c2ccc(F)cc2)cc1,10µM*,-1%,0%,5,-14%,1
CC1Cn2cc(C(=O)Nc3ccccc3C(F)(F)F)c(=O)c3c(Cl)ccc(c32)O1 (stereo not drawn),39%,2%,.,.,.,.

# Screens: PubChem, National Center for Advancing Translational Sciences (NCATS)
